Experimental data published in PubChem BioAssay (NCI).
Compounds without any hit were thinned out: in the full panel of roughly 83,000, 20% have a hit.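 Note: values are percent growth. 100 is the growth of untreated cells, values between 100 and 0 indicate rising inhibition; between -100 and 0 indicates cell death.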 Values without a mark were called inactive. Activity calls are given as the source filed them. The calls were made as follows: active = growth percent below 10; inactive = the rest.

Assays:
Assay in all cases: NCI-60 one-dose screen, 48 h (100 = growth as untreated, 0 = no growth, -100 = all killed)
Details in all cases: 10 µM unless noted
HCT-15 colon = system: HCT-15 colon
HT29 colon = system: HT29 colon
SNB-75 CNS = system: SNB-75 CNS
SNB-19 CNS = system: SNB-19 CNS
PC-3 prostate = system: PC-3 prostate
SK-MEL-5 melanoma = system: SK-MEL-5 melanoma
UACC-62 melanoma = system: UACC-62 melanoma
LOX IMVI melanoma = system: LOX IMVI melanoma
SK-MEL-28 melanoma = system: SK-MEL-28 melanoma

SMILES | growth (HCT-15 colon) | growth (HT29 colon) | growth (SNB-75 CNS) | growth (SNB-19 CNS) | growth (PC-3 prostate) | growth (SK-MEL-5 melanoma) | growth (UACC-62 melanoma) | growth (LOX IMVI melanoma) | growth (SK-MEL-28 melanoma)
N#C/C(=C\c1ccc(-c2ccc(Cl)c(Cl)c2)o1)c1nc(-c2ccco2)cs1 | 34.6% | 88% | 70.7% | 100% | 95.8% | 70.5% | 78.3% | 93.9% | 114%
COc1ccc(-c2nc3ccc(-c4nc5ccc(N6CCN(c7ccccc7)CC6)cc5[nH]4)cc3[nH]2)cc1OC | 15.8% | -91% (active) | 45.6% | -1.62% (active) | -31.5% (active) | 43.4% | 41.6% | -91.8% (active) | -47.5% (active)
N#Cc1c(-c2ccc(Cl)cc2)nc(N/N=C/c2cccc(Br)c2)nc1N1CCOCC1 | 8.41% (active) | 29% | 76.8% | 107% | 61.2% | 85.6% | 92.6% | 79.8% | 99.5%
Cc1nc2c3c(-c4ccccc4)c(-c4ccccc4)oc3ncn2n1 | 101% | 95.8% | 69.9% | 96.6% | 91.3% | 96.3% | 92.3% | 90.7% | 118%
O=C1NC(=S)N[C@H]1CC(=O)n1cnc2ccccc21 | 99.1% | 111% | 69.7% | 102% | 101% | 99.1% | 93.4% | 88.5% | 111%
COc1ccc(-c2cc(NC(=O)Nc3ccc4ncsc4c3)no2)cc1 | 96.5% | 97.2% | 60.2% | 92.9% | 92.6% | 99.5% | 95.9% | 102% | 108%
C=C(C)[C@@H]1CC[C@]2(C(=O)OC)CC[C@]3(C)[C@H](CC[C@@H]4[C@@]5(C)C/C(=C/c6cccc(I)c6)C(=O)C(C)(C)[C@@H]5CC[C@]43C)[C@@H]12 | 99.3% | 107% | 89.2% | 94% | 96% | 99% | 96.5% | 91.9% | 104%
N#CCCN=Nc1c(O)[nH]c2ccc(F)cc12 | 101% | 110% | 62.7% | 101% | 95.2% | 99.5% | 102% | 94.5% | 107%
CSc1nc(NCCN2CCOCC2)c(C#N)c(-c2cccc([N+](=O)[O-])c2)n1 | 97.4% | 106% | 62.8% | 95.2% | 97.4% | 99.3% | 87.4% | 95.9% | 103%
Cc1nc(/N=C(\N)NC(=O)Nc2cccc([N+](=O)[O-])c2)sc1C | 30.1% | 42.8% | 58.3% | 90.1% | 77.1% | 91.1% | 63.1% | 71.7% | 80.5%
COc1cc(/C=C/C(=O)c2ccc(O)c(CN3CCN(c4cc5c(cc4F)c(=O)c(C(=O)O)cn5C4CC4)CC3)c2)cc(OC)c1OC | 19.3% | 10.3% | 57.7% | 75.7% | 47.1% | 64% | 59.9% | 20.7% | 59.3%
Cc1cc(N2CCOCC2)nc(NCc2cc(Nc3ccnc4cc(Cl)ccc34)ccc2F)n1 | -81.9% (active) | -28.5% (active) | -20.3% (active) | -22.9% (active) | -30% (active) | -98.3% (active) | -83.6% (active) | -68.4% (active) | -73.1% (active)
COc1cccc(Nc2nc(SC)nc(-c3cccc([N+](=O)[O-])c3)c2C#N)c1 | 79.2% | 78% | 34% | 67.2% | 71.2% | 87.2% | 78.5% | 64.9% | 76.3%
CC(C)(O)c1cn(CCCCN2C(=O)C(=O)c3ccccc32)nn1 | 101% | 107% | 68% | 95.9% | 96.3% | 99.7% | 98.1% | 91.6% | 113%
O=C(N=Nc1c(O)[nH]c2ccc(Br)cc12)c1cc(-c2ccccc2)on1 | 103% | 97% | 58.4% | 102% | 100% | 99.9% | 103% | 94.8% | 106%
O=C(/C=C/c1cccc(Cl)c1)c1ccc(O)c(CN2CCN(c3cc4c(cc3F)c(=O)c(C(=O)O)cn4C3CC3)CC2)c1 | 17.5% | 4.36% (active) | 28.7% | 35.9% | 19.9% | 24.5% | 34.9% | 11.7% | 58.8%
C=CC(=O)Nc1cccc(Nc2nc(SC)nc(-c3cccc([N+](=O)[O-])c3)c2C#N)c1 | 52.2% | 33.7% | 23.2% | 79.5% | 37.5% | 55.2% | 65.7% | 46.1% | 25.3%
CSc1nc(Nc2cccc(NC(=O)/C(C#N)=C/c3c(Cl)cccc3Cl)c2)c(C#N)c(-c2cccc([N+](=O)[O-])c2)n1 | 28.9% | 49.2% | 47.5% | 72.5% | 45.1% | 49.6% | 33.2% | 2.43% (active) | 76.7%
O=S(=O)(Nc1ccc(I)cc1F)c1ccc(-c2cnc(C3CC3)o2)cc1 | 25.5% | 15.9% | 15.4% | 62.8% | 68% | 62.8% | 32.8% | 52.5% | 61.7%
C=C(C)[C@@H]1CC[C@]2(C(N)=O)CC[C@]3(C)[C@H](CC[C@@H]4[C@@]5(C)C/C(=C/c6ccco6)C(=O)C(C)(C)[C@@H]5CC[C@]43C)[C@@H]12 | 86.9% | 98.5% | 89.5% | 94.5% | 75.7% | 96.5% | 80.2% | 88.4% | 99.6%
COc1cc2nc(N3CCCC3)nc(NCC3CCCCC3)c2cc1OC | -70.9% (active) | -24.8% (active) | 93.4% | 82.9% | 25.1% | -97.7% (active) | 87% | -92.8% (active) | -86.4% (active)
COc1ccc(/C=C/C(=O)c2ccc(O)c(CN3CCN(c4cc5c(cc4F)c(=O)c(C(=O)O)cn5C4CC4)CC3)c2)cc1 | 19.1% | 11.1% | -5.37% (active) | 24% | 18.1% | -23% (active) | 27.2% | 12.8% | 57.9%
COc1ccc(Nc2nc(SC)nc(-c3cccc([N+](=O)[O-])c3)c2C#N)cc1 | 78.6% | 70.3% | 10.3% | 79% | 75.8% | 70.9% | 69.5% | 70.8% | 84.9%
CON1C(=O)CC[C@]2(C)[C@H]3CC[C@@H]4C([C@@]5(C)CCC(=O)O5)CC[C@@]4(C)[C@]3(C)CC[C@H]2C1(C)C (stereo partly drawn) | 99.8% | 94.6% | 71.5% | 96.5% | 87.4% | 98.4% | 87.2% | 95.1% | 107%
C=CC(=O)Nc1cccc(-c2nc(SC)nc(Nc3ccccc3OC)c2C#N)c1 | 16.9% | 2.25% (active) | 24.4% | 74.5% | 31.9% | 66.7% | 75% | 16.9% | 50.8%
O=C1/C(=C/c2cn(-c3ccccc3)nc2-c2ccccc2)SC(=S)N1CCc1ccccc1 | 106% | 104% | 71.9% | 99% | 100% | 101% | 98% | 99.3% | 118%
Cc1nc2ccccc2n1C(=O)C[C@@H]1NC(=S)NC1=O | 93% | 105% | 74.1% | 98.3% | 105% | 100% | 97.1% | 95.3% | 99.2%
